Test results reported in PubChem BioAssay (NCI).
About 83,000 compounds went through this panel and 20% of them were active in at least one assay; those are over-represented in the sample as a whole.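 Cells were grown in 96-well plates and exposed to the test compound at a single concentration for 48 hours; results are reported as percent growth, with values below 10 considered active.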 Active and inactive are the calls of the source.

Experiments:
Assay in all cases: NCI-60 one-dose screen, 48 h (100 = growth as untreated, 0 = no growth, -100 = all killed)
Conditions in all cases: 10 µM unless noted
DU-145 prostate = tested on: DU-145 prostate
K-562 leukemia = tested on: K-562 leukemia
MALME-3M melanoma = tested on: MALME-3M melanoma
MDA-MB-231 breast = tested on: MDA-MB-231 breast
RXF 393 renal = tested on: RXF 393 renal
SF-268 CNS = tested on: SF-268 CNS
SF-295 CNS = tested on: SF-295 CNS
SF-539 CNS = tested on: SF-539 CNS
UACC-257 melanoma = tested on: UACC-257 melanoma
M14 melanoma = tested on: M14 melanoma
HCT-15 colon = tested on: HCT-15 colon
HT29 colon = tested on: HT29 colon
SNB-75 CNS = tested on: SNB-75 CNS
SNB-19 CNS = tested on: SNB-19 CNS
U251 CNS = tested on: U251 CNS
PC-3 prostate = tested on: PC-3 prostate
SK-MEL-5 melanoma = tested on: SK-MEL-5 melanoma
UACC-62 melanoma = tested on: UACC-62 melanoma
LOX IMVI melanoma = tested on: LOX IMVI melanoma
SK-MEL-28 melanoma = tested on: SK-MEL-28 melanoma

Measured: growth

C[C@H]1[C@H](C)CC[C@]2(CO)CC[C@]3(C)C(=CC[C@@H]4[C@@]5(C)Cc6c([nH]c7ccccc67)C(C)(C)[C@@H]5CC[C@]43C)[C@H]12
inactive: DU-145 prostate 71.1% | K-562 leukemia 52.4% | MALME-3M melanoma 46.9% | MDA-MB-231 breast 88.8% | RXF 393 renal 84.1% | SF-268 CNS 74.5% | SF-295 CNS 81.2% | SF-539 CNS 96% | UACC-257 melanoma 108% | M14 melanoma 92.8% | HCT-15 colon 100% | HT29 colon 68.1% | SNB-75 CNS 87.6% | SNB-19 CNS 80.8% | U251 CNS 72.4% | PC-3 prostate 68.5% | SK-MEL-5 melanoma 97.5% | UACC-62 melanoma 81.4% | LOX IMVI melanoma 79.1% | SK-MEL-28 melanoma 79.6%

O=C1Nc2cc(-c3ccncc3)ccc2/C1=C/c1ccc[nH]1
inactive: DU-145 prostate 88.1% | K-562 leukemia 98.3% | MALME-3M melanoma 65.8% | MDA-MB-231 breast 65.2% | RXF 393 renal 93.1% | SF-268 CNS 94.5% | SF-295 CNS 102% | SF-539 CNS 91.9% | UACC-257 melanoma 114% | M14 melanoma 91.9% | HCT-15 colon 72.3% | HT29 colon 88.8% | SNB-75 CNS 89.3% | SNB-19 CNS 97% | U251 CNS 91.7% | PC-3 prostate 88.1% | SK-MEL-5 melanoma 77.9% | UACC-62 melanoma 111% | LOX IMVI melanoma 98.8%

COc1cc2nc(-c3ccc(C(F)(F)F)cc3)cc(OCCN3CCCC3)c2cc1OC
inactive: DU-145 prostate 84.1% | K-562 leukemia 47.4% | MALME-3M melanoma 85.8% | MDA-MB-231 breast 74.6% | RXF 393 renal 65.4% | SF-268 CNS 81% | SF-295 CNS 83% | SF-539 CNS 81.1% | UACC-257 melanoma 68.9% | HCT-15 colon 67.3% | HT29 colon 66.4% | SNB-75 CNS 71.6% | SNB-19 CNS 88.7% | U251 CNS 76.8% | PC-3 prostate 73.8% | SK-MEL-5 melanoma 84.4% | UACC-62 melanoma 93.3% | LOX IMVI melanoma 27% | SK-MEL-28 melanoma 78.6%
active: M14 melanoma 4.5%

CCCCCCCCCCCC(=O)C(CCCCCCCCCC)C(=O)Nc1ccccc1 (centres undefined)
inactive: DU-145 prostate 104% | K-562 leukemia 104% | MALME-3M melanoma 105% | MDA-MB-231 breast 91.2% | RXF 393 renal 116% | SF-268 CNS 104% | SF-295 CNS 102% | SF-539 CNS 98.2% | UACC-257 melanoma 92.9% | M14 melanoma 103% | HCT-15 colon 115% | HT29 colon 94.7% | SNB-75 CNS 101% | SNB-19 CNS 101% | U251 CNS 99.4% | PC-3 prostate 92.6% | SK-MEL-5 melanoma 97.9% | UACC-62 melanoma 91.5% | LOX IMVI melanoma 93.5% | SK-MEL-28 melanoma 108%

C(=C\c1n(Cc2ccc3ccccc3c2)c(-c2ccccc2)c(-c2ccccc2)[n+]1Cc1ccc2ccccc2c1)/c1ccccc1
active: DU-145 prostate -97% | K-562 leukemia -22.3% | MALME-3M melanoma -86.9% | MDA-MB-231 breast -95% | RXF 393 renal -93.5% | SF-268 CNS -68.5% | SF-295 CNS -95.9% | SF-539 CNS -91.9% | UACC-257 melanoma -69.2% | M14 melanoma -72.2% | HCT-15 colon -81.2% | HT29 colon -63.5% | SNB-75 CNS -99.9% | SNB-19 CNS -93.7% | U251 CNS -80.6% | PC-3 prostate -81.2% | SK-MEL-5 melanoma -99.1% | UACC-62 melanoma -89.9% | LOX IMVI melanoma -96% | SK-MEL-28 melanoma -80.8%

Cc1c(C(=O)NO)sc2ncnc(Nc3ccc(NC(=S)Nc4ccccc4)cc3)c12
inactive: DU-145 prostate 107% | K-562 leukemia 103% | MALME-3M melanoma 99.5% | MDA-MB-231 breast 95% | RXF 393 renal 104% | SF-268 CNS 98.2% | SF-295 CNS 98.3% | SF-539 CNS 100% | UACC-257 melanoma 99.4% | M14 melanoma 104% | HCT-15 colon 95.4% | HT29 colon 103% | SNB-75 CNS 87.9% | SNB-19 CNS 96.5% | U251 CNS 104% | PC-3 prostate 106% | SK-MEL-5 melanoma 101% | UACC-62 melanoma 95% | LOX IMVI melanoma 93.8% | SK-MEL-28 melanoma 105%

CCCCCCCCOc1ccc(/C=N/Nc2cc(C)nc3ccc(Cl)cc23)cc1
inactive: MALME-3M melanoma 91% | SF-268 CNS 104% | UACC-257 melanoma 116% | M14 melanoma 87.7% | SNB-75 CNS 52.2% | SK-MEL-5 melanoma 96% | UACC-62 melanoma 91.2%
active: DU-145 prostate -87.3% | K-562 leukemia -52.6% | MDA-MB-231 breast -59.3% | RXF 393 renal -68.9% | SF-295 CNS -72.8% | SF-539 CNS -81% | HCT-15 colon -82.3% | HT29 colon -55.9% | SNB-19 CNS 9.5% | U251 CNS -61% | PC-3 prostate -62.9% | LOX IMVI melanoma -90.7%

COc1ccc(CNCCN2C(=O)c3ccc4c5c(ccc(c35)C2=O)C(=O)N(CCNCc2ccc(OC)cc2)C4=O)cc1
active: DU-145 prostate -90.6% | K-562 leukemia -37.8% | MALME-3M melanoma -76.3% | MDA-MB-231 breast -16.7% | RXF 393 renal -93% | SF-268 CNS -71.2% | SF-295 CNS -62.2% | SF-539 CNS -77.3% | UACC-257 melanoma -91% | M14 melanoma -72.8% | HCT-15 colon -68.1% | HT29 colon -55.3% | SNB-75 CNS -95.7% | SNB-19 CNS -90.9% | U251 CNS -91.8% | PC-3 prostate -76% | SK-MEL-5 melanoma -99.6% | UACC-62 melanoma -84.4% | LOX IMVI melanoma -74.7% | SK-MEL-28 melanoma -96.2%

CC(O)/C=C/C=C/C(O)CC/C=C/C(=O)NCC(C)(C)O (centres undefined)
inactive: DU-145 prostate 106% | K-562 leukemia 72.8% | MALME-3M melanoma 112% | MDA-MB-231 breast 111% | RXF 393 renal 121% | SF-268 CNS 108% | SF-295 CNS 107% | SF-539 CNS 109% | UACC-257 melanoma 91.5% | M14 melanoma 101% | HCT-15 colon 104% | HT29 colon 102% | SNB-75 CNS 96.3% | SNB-19 CNS 99.6% | U251 CNS 98.3% | PC-3 prostate 91.7% | SK-MEL-5 melanoma 99.1% | UACC-62 melanoma 90.1% | LOX IMVI melanoma 95.3% | SK-MEL-28 melanoma 111%

Nc1c(C(=O)Nc2cccc3ccncc23)sc2nc3c(cc12)C(=O)CCC3
inactive: DU-145 prostate 38.5% | K-562 leukemia 24.8% | MALME-3M melanoma 63.7% | MDA-MB-231 breast 62.8% | RXF 393 renal 29.8% | SF-268 CNS 55.1% | SF-295 CNS 20.1% | SF-539 CNS 16.1% | UACC-257 melanoma 49.2% | M14 melanoma 26.1% | HCT-15 colon 35.1% | HT29 colon 18.2% | SNB-19 CNS 32.9% | U251 CNS 48.3% | PC-3 prostate 52.9% | UACC-62 melanoma 28.9% | LOX IMVI melanoma 46.2%
active: SNB-75 CNS 9.48% | SK-MEL-5 melanoma 3.47%

CC(=O)c1c(-c2ccc(OC(F)(F)F)cc2)nc2ccccn12
inactive: DU-145 prostate 101% | K-562 leukemia 113% | MALME-3M melanoma 88.9% | MDA-MB-231 breast 94% | RXF 393 renal 108% | SF-268 CNS 94.3% | SF-295 CNS 90.2% | SF-539 CNS 92.3% | UACC-257 melanoma 81.8% | M14 melanoma 89.8% | HCT-15 colon 94.9% | HT29 colon 74.2% | SNB-75 CNS 91.9% | SNB-19 CNS 99.1% | U251 CNS 89.8% | PC-3 prostate 95.1% | SK-MEL-5 melanoma 96.6% | UACC-62 melanoma 105% | LOX IMVI melanoma 91.6%

C=C(C)[C@@H]1CC[C@]2(C=O)CC[C@]3(C)[C@H](CC[C@@H]4[C@@]5(C)CCCNC(C)(C)[C@@H]5CC[C@]43C)[C@@H]12
active: K-562 leukemia 0.984%
inactive: DU-145 prostate 77.6% | MALME-3M melanoma 77.7% | MDA-MB-231 breast 91.2% | RXF 393 renal 85.9% | SF-268 CNS 90.8% | SF-295 CNS 105% | SF-539 CNS 90.1% | UACC-257 melanoma 86.6% | M14 melanoma 81% | HCT-15 colon 34.3% | HT29 colon 14% | SNB-75 CNS 110% | SNB-19 CNS 84.6% | U251 CNS 50.4% | PC-3 prostate 48% | SK-MEL-5 melanoma 66% | UACC-62 melanoma 69.9% | LOX IMVI melanoma 84.9% | SK-MEL-28 melanoma 96.7%

Cc1ccccc1CNc1ccc(N2CCOCC2)cc1
inactive: DU-145 prostate 102% | K-562 leukemia 101% | MALME-3M melanoma 102% | MDA-MB-231 breast 101% | RXF 393 renal 114% | SF-268 CNS 93.4% | SF-295 CNS 99.2% | SF-539 CNS 111% | UACC-257 melanoma 103% | M14 melanoma 100% | HCT-15 colon 101% | HT29 colon 105% | SNB-75 CNS 92.7% | SNB-19 CNS 101% | U251 CNS 100% | PC-3 prostate 99.6% | SK-MEL-5 melanoma 99.5% | UACC-62 melanoma 94.8% | LOX IMVI melanoma 102%

CC(=O)[C@@H]1CC[C@]2(C(N)=O)CC[C@]3(C)[C@H](CC[C@@H]4[C@@]5(C)CCC(=O)C(C)(C)[C@@H]5CC[C@]43C)[C@@H]12
inactive: DU-145 prostate 105% | K-562 leukemia 88.4% | MALME-3M melanoma 112% | MDA-MB-231 breast 95.8% | RXF 393 renal 109% | SF-268 CNS 95.4% | SF-295 CNS 93.8% | SF-539 CNS 99.5% | UACC-257 melanoma 93.6% | M14 melanoma 93.4% | HCT-15 colon 103% | HT29 colon 95.9% | SNB-75 CNS 89% | SNB-19 CNS 102% | U251 CNS 103% | PC-3 prostate 78.5% | SK-MEL-5 melanoma 101% | UACC-62 melanoma 84.5% | LOX IMVI melanoma 99.2%

COc1ccc(/C=N/C2=C(C#N)C(c3ccccc3[N+](=O)[O-])c3ccc4ccccc4c3O2)cc1 (centres undefined)
inactive: DU-145 prostate 100% | K-562 leukemia 80.2% | MALME-3M melanoma 89.8% | MDA-MB-231 breast 77.7% | RXF 393 renal 109% | SF-268 CNS 87.4% | SF-295 CNS 94.9% | SF-539 CNS 97.3% | UACC-257 melanoma 102% | M14 melanoma 90.4% | HCT-15 colon 75.3% | HT29 colon 112% | SNB-75 CNS 61.3% | SNB-19 CNS 96.6% | U251 CNS 101% | PC-3 prostate 71.7% | SK-MEL-5 melanoma 81.9% | UACC-62 melanoma 81.1% | LOX IMVI melanoma 90.3% | SK-MEL-28 melanoma 113%
